Data as given in publication PMC11574364.

molecular target: T1, U1SNRNPBP (Homo sapiens, UniProt Q16560); test: protein domain microarray probed with biotinylated miRNA; Domain array: 20 mM Tris-HCl pH 7.4, 200 mM KCl, 0.2 mM EDTA, 0.05% NP40, 2 ug/ul heparin, overnight 4 C. ORF array: PBS pH 7.0 with RNase inhibitor, 100 ng RNA; high values mean tight binding; settings: ssRNA
T1 sequence: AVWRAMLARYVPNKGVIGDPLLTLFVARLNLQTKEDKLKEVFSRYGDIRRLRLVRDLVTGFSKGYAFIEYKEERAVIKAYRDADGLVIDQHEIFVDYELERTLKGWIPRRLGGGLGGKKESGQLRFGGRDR

Sequence | binding signal
CAGUGCAAUGAUGAAAGGGCAU | 46.4 ± 1.24 fluorescence intensity
UGAGGUAGUAGGUUGUGUGGUU | 130 ± 6.12 fluorescence intensity
UGAGGUAGUAGGUUGUAUGGUU | 99.4 ± 1.25 fluorescence intensity
AGAGGUAGUAGGUUGCAUAGUU | 63.6 ± 1.29 fluorescence intensity

molecular target: T2, RBM47 (Homo sapiens, UniProt A0AV96); test: as above; settings: ssRNA
T2 sequence: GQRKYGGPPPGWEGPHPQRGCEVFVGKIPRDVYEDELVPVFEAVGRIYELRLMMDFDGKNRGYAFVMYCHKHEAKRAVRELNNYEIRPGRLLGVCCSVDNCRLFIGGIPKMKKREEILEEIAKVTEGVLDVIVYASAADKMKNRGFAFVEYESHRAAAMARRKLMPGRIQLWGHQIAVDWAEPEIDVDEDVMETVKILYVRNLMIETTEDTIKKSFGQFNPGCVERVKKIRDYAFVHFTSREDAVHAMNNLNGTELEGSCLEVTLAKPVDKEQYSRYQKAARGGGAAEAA

Sequence | binding signal
CAGUGCAAUGAUGAAAGGGCAU | 26.2 ± 2.96 fluorescence intensity
UGAGGUAGUAGGUUGUGUGGUU | 53 ± 7.04 fluorescence intensity
UGAGGUAGUAGGUUGUAUGGUU | 41.2 ± 0.636 fluorescence intensity
AGAGGUAGUAGGUUGCAUAGUU | 29.82 ± 0.276 fluorescence intensity

molecular target: T3, KHSRP(1-4) (Homo sapiens, UniProt Q92945); test: as above; settings: ssRNA
T3 sequence: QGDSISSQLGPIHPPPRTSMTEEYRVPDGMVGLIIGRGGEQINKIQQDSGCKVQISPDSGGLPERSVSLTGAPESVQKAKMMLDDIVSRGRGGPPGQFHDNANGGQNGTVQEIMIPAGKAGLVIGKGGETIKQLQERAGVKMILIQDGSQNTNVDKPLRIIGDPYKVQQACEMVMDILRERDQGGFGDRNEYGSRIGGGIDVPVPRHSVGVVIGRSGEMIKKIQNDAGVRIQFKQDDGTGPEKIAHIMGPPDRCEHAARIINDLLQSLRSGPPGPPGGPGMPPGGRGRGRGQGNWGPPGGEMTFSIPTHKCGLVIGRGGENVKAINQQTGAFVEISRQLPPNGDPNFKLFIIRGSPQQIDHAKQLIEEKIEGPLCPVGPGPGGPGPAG

Sequence | binding signal
CAGUGCAAUGAUGAAAGGGCAU | 675 ± 8.46 fluorescence intensity
UGAGGUAGUAGGUUGUGUGGUU | 992.47 ± 0.686 fluorescence intensity
UAGCUUAUCAGACUGAUGUUGA | 192 ± 3.5 fluorescence intensity
UGAGGUAGUAGGUUGUAUGGUU | 786 ± 28.3 fluorescence intensity
UGAGGUAGUAGGUUGUAUAGUU | 419 ± 11.8 fluorescence intensity
AGAGGUAGUAGGUUGCAUAGUU | 951 ± 76.8 fluorescence intensity

molecular target: T4, RBMS2 (Homo sapiens, UniProt Q15434); test: as above; settings: ssRNA
T4 sequence: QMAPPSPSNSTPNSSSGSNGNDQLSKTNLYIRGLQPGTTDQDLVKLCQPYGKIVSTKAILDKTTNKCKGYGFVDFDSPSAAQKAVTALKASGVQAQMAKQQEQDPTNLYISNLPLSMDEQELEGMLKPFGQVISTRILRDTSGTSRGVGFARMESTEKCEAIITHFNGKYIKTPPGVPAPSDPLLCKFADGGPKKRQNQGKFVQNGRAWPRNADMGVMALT

Sequence | binding signal
CAGUGCAAUGAUGAAAGGGCAU | 39 ± 3.47 fluorescence intensity
UGAGGUAGUAGGUUGUGUGGUU | 95.1 ± 1.34 fluorescence intensity
UGAGGUAGUAGGUUGUAUGGUU | 91.7 ± 4.18 fluorescence intensity
UGAGGUAGUAGGUUGUAUAGUU | 24.7 ± 2.59 fluorescence intensity
AGAGGUAGUAGGUUGCAUAGUU | 79.9 ± 6.82 fluorescence intensity

molecular target: STAU1(1) (Homo sapiens, UniProt O95793); test: as above; settings: ssRNA
Sequence (O95793 52-182): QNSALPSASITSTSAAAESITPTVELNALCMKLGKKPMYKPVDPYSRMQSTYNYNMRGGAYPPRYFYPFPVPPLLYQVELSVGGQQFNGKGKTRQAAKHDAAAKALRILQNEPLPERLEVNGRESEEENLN

Sequence | binding signal
UGAGGUAGUAGGUUGUGUGGUU | 69.7 ± 6.19 fluorescence intensity
UGAGGUAGUAGGUUGUAUGGUU | 44.5 ± 1.05 fluorescence intensity
AGAGGUAGUAGGUUGCAUAGUU | 25.68 ± 0.0778 fluorescence intensity

molecular target: T5, STRBP(1) (Homo sapiens, UniProt Q96SI9); test: as above; settings: ssRNA
T5 sequence: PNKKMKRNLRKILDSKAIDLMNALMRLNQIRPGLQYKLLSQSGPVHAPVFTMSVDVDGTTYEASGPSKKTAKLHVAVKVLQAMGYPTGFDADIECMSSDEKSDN

Sequence | binding signal
CAGUGCAAUGAUGAAAGGGCAU | 37.99 ± 0.283 fluorescence intensity
UGAGGUAGUAGGUUGUGUGGUU | 125 ± 14.3 fluorescence intensity
UGAGGUAGUAGGUUGUAUGGUU | 62.8 ± 0.686 fluorescence intensity
AGAGGUAGUAGGUUGCAUAGUU | 34.2 ± 1.84 fluorescence intensity

molecular target: RALY (Homo sapiens, UniProt Q9UKM9); test: as above; settings: ssRNA
Sequence (Q9UKM9 1-115): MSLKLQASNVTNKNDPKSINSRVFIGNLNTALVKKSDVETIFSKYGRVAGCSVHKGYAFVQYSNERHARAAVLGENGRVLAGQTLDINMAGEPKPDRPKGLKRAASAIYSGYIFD

Sequence | binding signal
CAGUGCAAUGAUGAAAGGGCAU | 332 ± 5.22 fluorescence intensity
UGAGGUAGUAGGUUGUGUGGUU | 1730 ± 54.9 fluorescence intensity
UAGCUUAUCAGACUGAUGUUGA | 591 ± 33.9 fluorescence intensity
UGAGGUAGUAGGUUGUAUGGUU | 1750 ± 31.6 fluorescence intensity
UGAGGUAGUAGGUUGUAUAGUU | 789 ± 24.3 fluorescence intensity
AGAGGUAGUAGGUUGCAUAGUU | 1628 ± 11.4 fluorescence intensity

molecular target: RBM25 (Homo sapiens, UniProt P49756); test: as above; settings: ssRNA
Sequence (P49756 67-185): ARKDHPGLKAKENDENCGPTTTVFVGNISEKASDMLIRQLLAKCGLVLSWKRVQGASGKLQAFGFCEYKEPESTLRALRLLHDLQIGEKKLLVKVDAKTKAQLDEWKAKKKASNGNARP

Sequence | binding signal
CAGUGCAAUGAUGAAAGGGCAU | 36 ± 0.488 fluorescence intensity
UGAGGUAGUAGGUUGUGUGGUU | 98.3 ± 20.9 fluorescence intensity
UGAGGUAGUAGGUUGUAUGGUU | 63.1 ± 0.806 fluorescence intensity
AGAGGUAGUAGGUUGCAUAGUU | 39.5 ± 3.96 fluorescence intensity

molecular target: T6, RBM21 (Homo sapiens, UniProt Q9H6E5); test: as above; settings: ssRNA
T6 sequence: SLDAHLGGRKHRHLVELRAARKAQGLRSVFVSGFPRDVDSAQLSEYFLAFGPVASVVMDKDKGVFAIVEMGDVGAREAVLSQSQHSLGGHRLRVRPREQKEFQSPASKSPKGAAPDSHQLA

Sequence | binding signal
CAGUGCAAUGAUGAAAGGGCAU | 38.1 ± 3.22 fluorescence intensity
UGAGGUAGUAGGUUGUGUGGUU | 63.5 ± 6.73 fluorescence intensity
UGAGGUAGUAGGUUGUAUGGUU | 53.6 ± 2.81 fluorescence intensity
AGAGGUAGUAGGUUGCAUAGUU | 34.33 ± 0.0778 fluorescence intensity

molecular target: T7, SART3 (Homo sapiens, UniProt Q15020); test: as above; settings: ssRNA
T7 sequence: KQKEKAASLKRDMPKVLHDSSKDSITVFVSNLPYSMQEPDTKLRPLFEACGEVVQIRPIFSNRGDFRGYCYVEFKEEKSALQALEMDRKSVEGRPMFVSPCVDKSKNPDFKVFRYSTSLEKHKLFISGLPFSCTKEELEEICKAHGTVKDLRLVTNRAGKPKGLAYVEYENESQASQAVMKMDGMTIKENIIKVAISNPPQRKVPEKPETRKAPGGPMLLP

Sequence | binding signal
CAGUGCAAUGAUGAAAGGGCAU | 29.6 ± 6.57 fluorescence intensity
UGAGGUAGUAGGUUGUGUGGUU | 113 ± 30.2 fluorescence intensity
UGAGGUAGUAGGUUGUAUGGUU | 51.5 ± 2.31 fluorescence intensity
AGAGGUAGUAGGUUGCAUAGUU | 36.8 ± 2.71 fluorescence intensity
